# Laboratory results reported in PubChem BioAssay (EPA / NIEHS).
# Records with an inconclusive call do not appear. The source made the active and inactive calls. The calls were made as follows: active = hit-call score of the fitted dose curve at least 0.9, where 1 is the maximum; inconclusive = response in the unintended direction; inactive = score below 0.9.
# Read-out: Cytochrome P450 2C19 (Homo sapiens) (UniProt P33261)
# Experiment: CLD_CYP2C19_6hr: CellzDirect (CLD) Gene Expression Assay for xenobiotic metabolism (CYP2C19) at 6 hours (AID 2283678)
# Description: CLD_6hr is a cell-based, multiplexed-readout assay that uses hepatocyte, a human liver primary cell, with measurements taken at 6 hours after chemical dosing in a 96-well plate.CLD_CYP2C19_6hr is one of 16 assay component(s) measured or calculated from the CLD_6hr assay. It is designed to make measurements of mRNA induction, a form of inducible reporter, as detected with chemiluminescence signals by Quantitative Nuclease Protection Assay (qNPA) technology.Data from the assay component CLD_CYP2C19_6hr was analyzed at the endpoint, CLD_CYP2C19_6hr, in the positive analysis fitting direction relative to DMSO as the negative control and baseline of activity. Using a type of inducible reporter, gain-of-signal activity can be used to understand changes in the reporter gene as they relate to the gene CYP2C19. Furthermore, this assay endpoint can be referred to as a primary readout. To generalize the intended target to other relatable targets, this assay endpoint is annotated to the cyp intended target family, where subfamily is xenobiotic metabolism.
# Human hepatocyte cultures were treated daily for two consecutive days with fresh dosing solutions containing appropriate concentrations of the 320 ToxCast chemicals (chemical identities were blinded to CellzDirect and other ToxCast collaborators), vehicle control (0.2% DMSO), and positive control inducers as summarized in Table 1. Due to the large number of treatment groups and chemicals examined, the ToxCast chemicals were divided into two groups (spanning two independent cultures of hepatocytes from separate donor preparations (Hu778: ToxCast plates 1 and 2; Hu776: ToxCast plates 3 and 4). Each preparation of human hepatocyte cultures was treated with respective vehicle control, medium only control, set of six positive controls/reference chemicals for the five hepatic receptor pathways, and a subset of eight of the ToxCast chemicals (indoxacarb, pyrithiobac-sodium, norflurazon, cyhalofop-butyl, methomyl, thiram, acetochlor, and propiconazole). These replicate data, coupled with internal replicates designed within the blinded ToxCast chemical library, provided additional data to evaluate interindividual differences between hepatocyte preparations and their potential impact on chemical profiles.Cell morphology and integrity were evaluated using phase-contrast microscopy as an indicator of hepatocyte cell health (Tyson & Green, 1987). Cultures for each treatment group (i.e., media, vehicle [0.2% DMSO], positive control inducers [multiple concentrations], and the ToxCast chemicals [multiple concentrations]) were observed and cell morphology was assessed relative to vehicle control cultures at each harvest time point (0, 6, 24, or 48 h). […] Images were evaluated at the conclusion of the study to assess changes in cell integrity and account for the effects of chemical exposure on uncharacteristic changes in concentration-dependent gene expression profiles. The results from these determinations of apparent cytotoxicity were annotated (yes/no) alongside the corresponding qNPA data for reference.At the conclusion of each treatment period, hepatocyte cultures (96-well) were washed with 1 volume of HBSS, lysed by addition of 25 ul ArrayPlate lysis buffer (HTG, Tucson, AZ), and 70 ul/well of Denaturation Oil, denatured by incubation at 95C for 10 min, and frozen at approximately -70C until analysis by nuclease protection assay (qNPA) (Roberts et al., 2007). For qNPA analysis, cell lysates were thawed at 50C for approximately 30 min, qNPA probes were added, and samples were incubated at 95C for 10 min to begin the detection process by denaturing the target RNA, dissociating the duplexes and secondary structure hybridization. At the conclusion of the hybridization period, S1 nuclease reagent was added to each sample to digest all nonprotected nucleotides at 50C for 60-90 min. […]
# Chain of Cytochrome P450 2C19 (Homo sapiens) (P33261 whole entry, looked up): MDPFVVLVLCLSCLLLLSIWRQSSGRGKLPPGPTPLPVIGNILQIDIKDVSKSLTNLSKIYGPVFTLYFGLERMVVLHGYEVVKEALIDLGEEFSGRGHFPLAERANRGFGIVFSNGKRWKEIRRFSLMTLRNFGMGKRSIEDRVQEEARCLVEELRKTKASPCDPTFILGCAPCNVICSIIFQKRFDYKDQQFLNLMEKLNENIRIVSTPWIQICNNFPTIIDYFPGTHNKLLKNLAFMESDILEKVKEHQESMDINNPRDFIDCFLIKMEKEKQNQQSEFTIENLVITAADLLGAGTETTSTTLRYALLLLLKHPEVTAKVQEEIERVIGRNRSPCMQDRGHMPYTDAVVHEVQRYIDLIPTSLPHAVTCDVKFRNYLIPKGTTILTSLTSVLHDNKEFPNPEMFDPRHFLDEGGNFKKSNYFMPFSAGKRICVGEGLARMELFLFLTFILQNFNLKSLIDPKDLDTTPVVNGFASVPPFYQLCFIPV
row,SMILES,outcome
1,CC1(C)CON(Cc2ccccc2Cl)C1=O,inactive
2,CC(C)Oc1cccc(NC(=O)c2ccccc2C(F)(F)F)c1,inactive
3,CCCCC(C#N)(Cn1cncn1)c1ccc(Cl)cc1 (stereo not given),inactive
4,CCNC(=O)NC(=O)C(C#N)=NOC,inactive
5,COCC(=O)N(c1c(C)cccc1C)C(C)C(=O)OC (stereo not given),inactive
6,O=C(O)c1c(Cl)ccc2cc(Cl)cnc12,inactive
7,COC(=O)NC(=S)Nc1ccccc1NC(=S)NC(=O)OC,inactive
8,O=C(Nc1ccccc1-c1ccc(Cl)cc1)c1cccnc1Cl,inactive
9,CC1(C)CCC(=Cc2ccc(Cl)cc2)C1(O)Cn1cncn1 (stereo not given),inactive
10,COC(=O)NS(=O)(=O)c1ccc(N)cc1,inactive
11,N#Cc1c(Cl)cccc1Cl,inactive
12,CCOc1nc(F)cc2nc(S(=O)(=O)Nc3c(Cl)cccc3Cl)nn12,inactive
13,Nc1c(Cl)c(Cl)nc(C(=O)O)c1Cl,inactive
14,CNC(=O)N(C)c1nnc(C(C)(C)C)s1,inactive
15,O=c1n(Cl)c(=O)n(Cl)c(=O)n1Cl,inactive
16,Clc1cccc(C(Cl)(Cl)Cl)n1,inactive
17,CC(C)C1(C)N=C(c2ncccc2C(=O)O)NC1=O (stereo not given),inactive
18,COc1cc(OC)nc(NC(=O)NS(=O)(=O)c2ncccc2OCC(F)(F)F)n1,inactive

row,SMILES,outcome
1,CC(C)N1C(=O)c2ccccc2NS1(=O)=O,inactive
2,CC(C)=CC1C(C(=O)OCc2coc(Cc3ccccc3)c2)C1(C)C (stereo not given),inactive
3,COC(=O)c1c(C(F)F)nc(C(F)(F)F)c(C2=NCCS2)c1CC(C)C,inactive
4,Cc1ccc(N=CN(C)C=Nc2ccc(C)cc2C)c(C)c1,inactive
5,OC(c1ccc(Cl)cc1)(c1ccc(Cl)cc1)C(Cl)(Cl)Cl,inactive
6,CCOc1nc(C(Cl)(Cl)Cl)ns1,inactive
7,N#CN=C1SCCN1Cc1ccc(Cl)nc1,inactive
8,COP(=S)(OC)Oc1ccc([N+](=O)[O-])c(C)c1,inactive
9,COCc1cnc(C2=NC(C)(C(C)C)C(=O)N2)c(C(=O)O)c1 (stereo not given),inactive
10,CC(C)(C)C(=O)C(Oc1ccc(Cl)cc1)n1cncn1 (stereo not given),inactive
11,COP(=O)(OC)O/C(C)=C/C(=O)N(C)C,inactive
12,CS(=O)(=O)c1cc(C(F)(F)F)ccc1C(=O)c1cnoc1C1CC1,inactive
13,CCOP(=O)(OCC)Oc1nc(Cl)c(Cl)cc1Cl,inactive
14,CSC(=O)c1c(C(F)F)nc(C(F)(F)F)c(C(=O)SC)c1CC(C)C,inactive
15,CCOC(=O)C(C)OC(=O)c1cc(Oc2ccc(C(F)(F)F)cc2Cl)ccc1[N+](=O)[O-] (stereo not given),inactive
16,C=C(C)CN(CC)c1c([N+](=O)[O-])cc(C(F)(F)F)cc1[N+](=O)[O-],inactive
17,CN=C=S,inactive
